# Results taken from PubChem BioAssay (NCATS).
# Where “and” joins values, the source holds several entries; their conditions need not be identical. Identical values can stand only once. Records with an inconclusive call do not appear. A call without a number means that no potency is given here. Calls of active or inactive are those of the source. Unless noted, calls come from the whole dose curve.
# Key:
# [1] = Cell Viability - NIH 3T3 (AID 541; active = well fitted curve in the direction sought with a large enough effect; an effect the other way counts as inactive or inconclusive;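 note: cells exposed to compound for 40 hours; nearly all actives have a fitted effect of over 25% in size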); conditions: NIH 3T3 cell viability, qHTS; activity change, negative = cytotoxicity: at 92.2 µM (top of the series)
# Method in brief: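 AC50 values reflect concentration-dependent loss of intracellular ATP in NIH 3T3 cells after 40 hr treatment in complete culture medium, quantified by luciferase-based luminescence.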
# [2] = Cellular Toxicity (caspase-3) Mesangial (AID 660; active = well fitted curve in the direction sought with a large enough effect; an effect the other way counts as inactive or inconclusive;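 note: combined caspase 3 and 7 activity read by Caspase-Glo luminescence; cells exposed to compound for 16 h before the caspase read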)
# Method in brief: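 Concentration-response qHTS: compound-induced rise in caspase 3/7 luminescence in human mesangial cells after 16 h, normalized to DMSO and 100 uM tamoxifen controls.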
# [3] = Cell Viability - LYMP2-004 (AID 966; active = well fitted curve in the direction sought with a large enough effect; an effect the other way counts as inactive or inconclusive; note: nearly all actives have a fitted effect of over 65% in size)
# Method in brief: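 Acute toxicity is scored as a concentration-dependent drop in intracellular ATP, quantified by luciferase luminescence, in human lymphoblastoid cells exposed to compound for 24 hr. AC50 derives from Hill-equation modelling.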
# [4] = Cell Viability - LYMP2-017 (AID 972; active = well fitted curve in the direction sought with a large enough effect; an effect the other way counts as inactive or inconclusive;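 note: cells exposed to compound for 24 hours at 37 °C; nearly all actives have a fitted effect of over 55% in size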)
# Method in brief: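 Steps: plate 2500 lymphoblastoid cells per well; incubate 5 hr at 37 C; add compound across a concentration series and incubate 24 hr at 37 C; add CellTiter-Glo and read luminescence after 30 min at room temperature; fit Hill curves for AC50.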
# [5] = target: Glucocorticoid receptor (Homo sapiens) (UniProt P04150); assay: qHTS assay for small molecule agonists of glucocorticoid receptor signaling (AID 588532; active = well fitted curve in the direction sought with a large enough effect in the signal ratio, with a control signal flat; the % refers to the signal ratio); conditions: HeLa MMTV-bla, beta-lactamase ratio, agonist, 18 h; stronger effect = higher value; percent of dexamethasone control, DMSO zero
# Glucocorticoid receptor (Homo sapiens), sequence (P04150 whole entry, looked up): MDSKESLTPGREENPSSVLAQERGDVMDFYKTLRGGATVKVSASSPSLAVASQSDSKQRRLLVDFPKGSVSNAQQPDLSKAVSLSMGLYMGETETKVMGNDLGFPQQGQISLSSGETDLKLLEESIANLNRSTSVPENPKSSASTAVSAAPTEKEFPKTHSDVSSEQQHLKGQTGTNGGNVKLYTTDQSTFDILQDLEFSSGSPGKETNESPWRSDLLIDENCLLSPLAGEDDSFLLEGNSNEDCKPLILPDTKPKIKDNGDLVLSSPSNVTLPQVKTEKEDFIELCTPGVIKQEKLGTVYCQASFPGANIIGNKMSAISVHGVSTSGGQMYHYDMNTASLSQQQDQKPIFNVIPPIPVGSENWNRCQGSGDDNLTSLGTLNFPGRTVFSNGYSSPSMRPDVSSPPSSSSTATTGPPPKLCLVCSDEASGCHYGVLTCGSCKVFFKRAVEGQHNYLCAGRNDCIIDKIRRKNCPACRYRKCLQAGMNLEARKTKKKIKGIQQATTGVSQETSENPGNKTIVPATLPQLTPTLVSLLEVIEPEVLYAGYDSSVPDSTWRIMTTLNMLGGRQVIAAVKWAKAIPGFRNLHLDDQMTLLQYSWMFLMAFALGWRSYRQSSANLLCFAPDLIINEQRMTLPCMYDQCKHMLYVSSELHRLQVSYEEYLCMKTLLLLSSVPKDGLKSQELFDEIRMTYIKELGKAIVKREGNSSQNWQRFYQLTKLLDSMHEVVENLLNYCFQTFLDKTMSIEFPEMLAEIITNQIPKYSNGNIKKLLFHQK
# Method in brief: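 Stimulation of a glucocorticoid response element-driven beta-lactamase gene was measured in HeLa cells. Responses were scaled between DMSO basal and 0.1 uM dexamethasone, then fitted for half-maximal stimulation.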
# [6] = target: Glucocorticoid receptor (Homo sapiens) (UniProt P04150); assay: qHTS assay for small molecule antagonists of glucocorticoid receptor signaling (AID 588533; active = well fitted inhibition curve with a large enough effect in the signal ratio, with a control signal flat, not every such curve was filed as active; the % refers to the signal ratio;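 note: cells stimulated with 2 nM dexamethasone as agonist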)
# Method in brief: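 Antagonist-mode qHTS: compound titrations added to GRE-bla HeLa cells, then dexamethasone 2 nM final; 18 h, 37 C. CCF4 FRET fluorescence normalized to dexamethasone and DMSO; IC50 from Hill fit.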
# [7] = target: Peroxisome proliferator-activated receptor delta (Homo sapiens) (UniProt Q03181); assay: qHTS assay for small molecule agonists of peroxisome proliferator-activated receptor delta signaling (AID 588534)
# Peroxisome proliferator-activated receptor delta (Homo sapiens), sequence (Q03181 whole entry, looked up): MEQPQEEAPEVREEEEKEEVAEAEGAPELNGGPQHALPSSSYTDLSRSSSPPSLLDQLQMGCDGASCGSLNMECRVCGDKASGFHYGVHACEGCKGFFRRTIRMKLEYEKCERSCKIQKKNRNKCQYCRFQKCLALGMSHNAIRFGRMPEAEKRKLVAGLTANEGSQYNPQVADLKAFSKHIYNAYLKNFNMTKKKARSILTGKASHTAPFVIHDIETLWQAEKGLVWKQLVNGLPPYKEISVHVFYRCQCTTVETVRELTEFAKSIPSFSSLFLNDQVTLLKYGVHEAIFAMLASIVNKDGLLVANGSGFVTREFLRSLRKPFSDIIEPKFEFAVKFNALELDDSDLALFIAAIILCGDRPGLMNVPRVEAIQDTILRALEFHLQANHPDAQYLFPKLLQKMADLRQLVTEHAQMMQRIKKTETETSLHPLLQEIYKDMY
# Method in brief: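 Reporter cells were plated and held 5 hrs at 37 C before compounds were added. After 18 hrs at 37 C, CCF4 dye was loaded for 2 hrs at RT and fluorescence measured.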
# [8] = target: Peroxisome proliferator-activated receptor gamma (Homo sapiens) (UniProt P37231); assay: qHTS assay for small molecule agonists of peroxisome proliferator-activated receptor gamma signaling (AID 588536; active = well fitted curve in the direction sought with a large enough effect in the signal ratio, with a control signal flat, not every such curve was filed as active; the % refers to the signal ratio)
# Peroxisome proliferator-activated receptor gamma (Homo sapiens), sequence (P37231 whole entry, looked up): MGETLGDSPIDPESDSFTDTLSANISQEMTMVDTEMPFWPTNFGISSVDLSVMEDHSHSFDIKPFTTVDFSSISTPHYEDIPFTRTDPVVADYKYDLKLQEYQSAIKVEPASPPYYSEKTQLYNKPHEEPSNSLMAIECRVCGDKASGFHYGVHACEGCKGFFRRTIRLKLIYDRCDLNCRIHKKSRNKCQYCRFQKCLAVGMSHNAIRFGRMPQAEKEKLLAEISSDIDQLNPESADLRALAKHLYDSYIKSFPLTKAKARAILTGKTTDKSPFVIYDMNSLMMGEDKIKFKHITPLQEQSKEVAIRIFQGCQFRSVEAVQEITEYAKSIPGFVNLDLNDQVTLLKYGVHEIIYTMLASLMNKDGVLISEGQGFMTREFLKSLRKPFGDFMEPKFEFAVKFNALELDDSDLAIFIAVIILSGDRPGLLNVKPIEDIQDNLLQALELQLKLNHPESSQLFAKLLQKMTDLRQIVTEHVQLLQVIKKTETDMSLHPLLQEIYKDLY
# Method in brief: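 GeneBLAzer PPAR-gamma-UAS-bla HEK293 cells in 1% charcoal/dextran-treated FBS medium were treated 16 h at 37 C with compounds. Beta-lactamase activity was read by CCF4 ratio (460/530 nm). Response was normalized to 2 uM rosiglitazone (100%) and DMSO, then Hill-fitted for EC50 and efficacy.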
# [9] = target: Peroxisome proliferator-activated receptor gamma (Homo sapiens) (UniProt P37231); assay: qHTS assay for small molecule antagonists of peroxisome proliferator-activated receptor gamma signaling (AID 588537; active = well fitted inhibition curve with a large enough effect in the signal ratio, with a control signal flat, not every such curve was filed as active; the % refers to the signal ratio;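 note: reporter cells co-stimulated with 50 nM rosiglitazone agonist during compound treatment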)
# Method in brief: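 PPAR-gamma-UAS-bla HEK293 cells (3000/well, 1% charcoal/dextran-stripped FBS) were preincubated 6-6.5 h at 37 C, given titrated compounds, then stimulated with 50 nM rosiglitazone for 16 h. Beta-lactamase activity was read with CCF4 dye; IC50 came from Hill fits.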
# [10] = target: Vitamin D3 receptor (Homo sapiens) (UniProt P11473); assay: qHTS assay for small molecule antagonists of vitamin D receptor signaling (AID 588541);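 note: receptor activated by calcitriol during compound treatment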
# Vitamin D3 receptor (Homo sapiens), sequence (P11473 whole entry, looked up): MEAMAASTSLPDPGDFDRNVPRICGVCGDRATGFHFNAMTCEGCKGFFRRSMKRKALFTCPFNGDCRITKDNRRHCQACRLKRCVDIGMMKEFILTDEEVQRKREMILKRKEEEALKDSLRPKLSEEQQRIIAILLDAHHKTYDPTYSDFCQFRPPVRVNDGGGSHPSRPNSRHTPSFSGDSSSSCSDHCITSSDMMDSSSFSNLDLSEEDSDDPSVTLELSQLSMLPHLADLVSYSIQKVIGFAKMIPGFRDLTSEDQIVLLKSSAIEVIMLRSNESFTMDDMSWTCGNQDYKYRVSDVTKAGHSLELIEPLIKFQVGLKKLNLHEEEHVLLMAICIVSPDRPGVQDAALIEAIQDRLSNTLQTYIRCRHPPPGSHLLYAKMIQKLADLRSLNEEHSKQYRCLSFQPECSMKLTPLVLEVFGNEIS
# Method in brief: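 VDR-UAS-bla HEK293T cells (2000/well, 2% charcoal-stripped FBS) were treated with titrated compounds plus 1-alpha,25-dihydroxyvitamin D3 (50 nM or 3 nM final) for 16 h at 37 C. CCF4 beta-lactamase fluorescence was read; Hill fits gave IC50.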
# [11] = target: Vitamin D3 receptor (Homo sapiens) (UniProt P11473); assay: qHTS assay for small molecule agonists of vitamin D receptor signaling (AID 588543)
# Method in brief: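 Reporter cells (HEK293T, VDR-UAS-bla) were seeded in medium with 2% charcoal-stripped serum and incubated 5 h, then compounds in concentration series were added for 16 h at 37 °C. Stimulation was scaled between DMSO basal and 50 nM 1α,25-dihydroxyvitamin D3.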
# [12] = qHTS assay for small molecule agonists of the antioxidant response element (ARE) signaling pathway measured by Nrf2-dependant transcriptional activity (AID 720636; active = well fitted curve in the direction sought with a large enough effect in the repeat runs; an effect the other way counts as inactive or inconclusive;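 note: HepG2 cells with an ARE-driven luciferase reporter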)
# Method in brief: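 HepG2 ARE-luc reporter line, 1% dialyzed FBS; 6 hr attachment at 37 C, compound pinned in, 16 hr at 37 C/5% CO2; ONE-Glo, 30 min RT, luminescence read.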
# [13] = qHTS assay for small molecule antagonists of peroxisome proliferator-activated receptor delta signaling (AID 588535; active = well fitted inhibition curve with a large enough effect in the signal ratio, with a control signal flat, not every such curve was filed as active; the % refers to the signal ratio;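 for max response: cells co-treated with a PPAR-delta agonist as stimulator during compound exposure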); conditions: HEK293T PPARd-UAS-bla, beta-lactamase FRET ratio, 18 h; 460 nm channel
# Method in brief: (§1)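 GeneBLAzer PPAR-delta-UAS-bla HEK293T cells in medium with 2% charcoal/dextran FBS were preincubated 5 hrs at 37 C, then given compounds, incubated 18 hrs at 37 C, and read by CCF4 beta-lactamase fluorescence; IC50 from Hill fits.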
# [14] = target: Peroxisome proliferator-activated receptor delta (Homo sapiens) (UniProt Q03181); assay: as above
# Method in brief: as §1
# [15] = target: Thyroid hormone receptor beta (Homo sapiens) (UniProt P10828); assay: qHTS assay for small molecule antagonists of thyroid hormone receptor beta signaling (AID 588547; active = well fitted inhibition curve with a large enough effect in the signal ratio, with a control signal flat, not every such curve was filed as active; the % refers to the signal ratio;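 note: cells stimulated with 0.4 nM T3 agonist during compound exposure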); conditions: TR-UAS-bla HEK293, beta-lactamase ratio, antagonist mode, 18 h
# Thyroid hormone receptor beta (Homo sapiens), sequence (P10828 whole entry, looked up): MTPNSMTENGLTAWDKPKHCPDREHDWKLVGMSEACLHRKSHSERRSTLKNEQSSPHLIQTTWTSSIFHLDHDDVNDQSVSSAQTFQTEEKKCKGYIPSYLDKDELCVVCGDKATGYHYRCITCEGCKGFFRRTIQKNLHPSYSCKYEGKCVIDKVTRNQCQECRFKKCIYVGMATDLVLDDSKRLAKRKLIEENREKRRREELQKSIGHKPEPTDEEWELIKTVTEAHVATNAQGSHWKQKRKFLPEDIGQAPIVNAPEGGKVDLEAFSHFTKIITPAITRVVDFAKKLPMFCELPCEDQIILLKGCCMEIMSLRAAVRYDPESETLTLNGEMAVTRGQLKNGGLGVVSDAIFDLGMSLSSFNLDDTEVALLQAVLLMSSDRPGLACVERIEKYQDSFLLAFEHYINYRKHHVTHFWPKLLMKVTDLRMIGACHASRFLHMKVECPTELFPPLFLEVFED
# Method in brief: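 TR-UAS-bla GripTite HEK293 cells in 2% charcoal/dextran FBS medium were preincubated 4 h at 37 C, given compound (0.59 nM to 92 uM) plus 0.4 nM T3 (final) for 18 h, then CCF4 for 2 h at RT; Hill fit gave IC50.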
# [16] = qHTS assay for small molecule agonists of the antioxidant response element (ARE) signaling pathway (AID 651741; active = well fitted activation curve with a large enough effect in the signal ratio; the % refers to the signal ratio; note: potency is the fitted concentration of half-maximal effect)
# Method in brief: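 ARE-bla HepG2 cells (beta-lactamase reporter under ARE control) were plated at 2,000 cells/well, preincubated 5 h at 37 C/5% CO2, then treated with DMSO-dissolved compounds for 16 h at 37 C; LiveBLAzer B/G FRET substrate added, fluorescence read after 2 h at room temperature.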
# [17] = qHTS assay for small molecule activators of the nuclear factor-kappa B (NF-kB) signaling pathway (AID 651749; active = well fitted activation curve with a large enough effect in the signal ratio; the % refers to the signal ratio); conditions: NF-kB-bla ME-180 cells, beta-lactamase FRET ratio, 16 h; stronger effect = higher value
# Method in brief: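 ME-180 cells stably carrying a beta-lactamase reporter under an NF-kB response element were exposed to compound or DMSO vehicle for 16 hr at 37C, 5% CO2. Pathway activation was read by FRET, since reporter expression disrupts FRET.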
# [18] = qHTS assay for small molecule antagonists of the retinoid-related orphan receptor gamma (ROR-gamma) signaling pathway - cell viability counter screen (AID 720652; active = well fitted curve in the direction sought with a large enough effect in the repeat runs; an effect the other way counts as inactive or inconclusive;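 note: CHO reporter cells with doxycycline-induced ROR-gamma expression; compound exposure lasted 16 hr before ATP read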)
# Method in brief: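 Cytotoxicity is quantified via intracellular ATP (CellTiter-Glo luminescence) in doxycycline-induced CHO ROR response element-luciferase reporter cells treated with compound for 16 hr at 37 C, 5% CO2.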
# [19] = target: Estrogen receptor (Homo sapiens) (UniProt P03372); assay: qHTS assay for small molecule antagonists of estrogen receptor alpha signaling (AID 588513; active = well fitted curve in the direction sought with a large enough effect in the signal ratio, with a control signal flat, not every such curve was filed as active; the % refers to the signal ratio)
# Estrogen receptor (Homo sapiens), sequence (P03372 whole entry, looked up): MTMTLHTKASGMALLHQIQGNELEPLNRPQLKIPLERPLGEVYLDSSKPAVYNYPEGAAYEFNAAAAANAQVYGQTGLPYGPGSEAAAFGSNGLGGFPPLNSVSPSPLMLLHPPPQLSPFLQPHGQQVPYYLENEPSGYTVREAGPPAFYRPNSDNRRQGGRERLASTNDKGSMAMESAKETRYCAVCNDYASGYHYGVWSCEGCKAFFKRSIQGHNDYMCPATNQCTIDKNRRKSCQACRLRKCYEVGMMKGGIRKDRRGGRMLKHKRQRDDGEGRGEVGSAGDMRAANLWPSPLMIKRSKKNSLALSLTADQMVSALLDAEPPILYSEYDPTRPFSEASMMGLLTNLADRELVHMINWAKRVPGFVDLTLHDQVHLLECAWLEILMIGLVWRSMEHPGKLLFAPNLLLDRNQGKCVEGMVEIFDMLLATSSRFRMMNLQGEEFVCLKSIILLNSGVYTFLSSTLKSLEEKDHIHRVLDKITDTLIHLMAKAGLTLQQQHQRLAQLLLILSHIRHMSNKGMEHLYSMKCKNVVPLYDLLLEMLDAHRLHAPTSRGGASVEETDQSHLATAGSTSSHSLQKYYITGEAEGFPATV
# Method in brief: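 Fluorescence from CCF4 substrate after 2 h at room temperature gave reporter activity; cells had been exposed to compound and 0.5nM 17-beta-estradiol for 18 h at 37 C. Hill-equation fitting yielded IC50 and maximal response.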
# [20] = target: Estrogen receptor (Homo sapiens) (UniProt P03372); assay: qHTS assay for small molecule agonists of estrogen receptor alpha signaling (AID 588514); note: nearly all actives have a fitted effect of over 70% in size
# Method in brief: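 Reporter-gene assay. […] controls beta-lactamase in HEK 293 GripTite cells; after 18 hrs with compound, CCF4 substrate is added for 2 hrs and fluorescence is read.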
Compound,Potency [1],outcome [2],Potency [3],Potency [4],activation [5],outcome [6],outcome [7],outcome [8],Potency [9],outcome [10],outcome [11],Potency [12],max response [13],outcome [14],activity change % (negative = inhibition) [15],Potency [16],activation [17],Potency [18],Potency [19],Potency [20]
O=C(O)C(Cl)(Cl)Br,inactive,inactive,inactive,inactive,-2.11% (inactive),inactive,inactive,inactive,inactive,inactive,inactive,inactive,–,–,–,–,–,–,–,–
COC(=O)c1ccccc1N,–,inactive,inactive,inactive,-6.23% (inactive),inactive,inactive,inactive,inactive,inactive,inactive,inactive,-46.7%,inactive,–,–,–,–,–,–
C=CC=O,inactive,–,inactive,inactive,-2.21% (inactive),inactive,inactive,inactive,–,–,–,inactive,40.7%,inactive,2.84% (inactive),47.3 µM (active),-0.542% (inactive),inactive,–,–
Nc1ccc(-c2ccc(N)cc2)cc1,inactive,–,–,inactive,-6.73% (inactive),inactive,–,inactive,inactive,–,inactive,inactive,–,–,–,inactive,–,inactive,inactive,inactive
C=CC#N,–,inactive,inactive,inactive,-6.69% (inactive),inactive,–,inactive,inactive,inactive,inactive,inactive,–,–,-5.45% (inactive),inactive,-0.054% (inactive),inactive,–,inactive
CCOP(=O)(OCC)OCC,–,inactive,inactive,–,4.27% (inactive) and 16.4% (inactive),inactive,inactive,inactive,inactive,inactive,inactive,inactive,8.93% and -1.46%,inactive,-0.564% (inactive) and 12.2% (inactive),inactive,–,inactive,–,–
c1ccc(C2CO2)cc1 (stereo not given),inactive,–,–,–,9.49% (inactive),inactive,inactive,inactive,inactive,inactive,inactive,–,-22%,inactive,–,inactive,–,–,–,–
NC1CCC(CC2CCC(N)CC2)CC1 (stereo not given),–,inactive,–,inactive,2.97% (inactive) and -18.9% (inactive),inactive,inactive,–,inactive,–,–,inactive,-9.87%,inactive,–,–,–,inactive,inactive,inactive
O=Cc1ccc(Cl)cc1Cl,inactive,inactive,inactive,–,–,inactive,inactive,–,inactive,–,inactive,inactive,-26.8%,inactive,0.009% (inactive),–,1.15% (inactive),inactive,–,–
C=CC(=O)OCCN(C)C,inactive,–,inactive,inactive,1.15% (inactive),–,inactive,inactive,–,inactive,inactive,inactive,29.8%,inactive,-23.4% (inactive),–,–,inactive,–,–
